Broadly, the AC50 is the concentration giving half of the maximal activity seen.

This is an account of results in PubChem BioAssay (EPA / NIEHS).

Calls of active or inactive are those of the source. The calls were made as follows: active = hit-call score of the fitted dose curve at least 0.9, where 1 is the maximum; inactive = score below 0.9.

What all share (conditions): mRNA level, 48 h; actives raise or lower the signal
Read-out in test [1]: succinate dehydrogenase complex iron sulfur subunit B (SDHB), SDHB (gene 6390)
The test can be described thus: LTEA_HepaRG_SDHB: Life Technologies and Expression Analysis (LTEA) Assay for succinate dehydrogenase complex iron sulfur subunit B (SDHB) using HepaRG (AID 2283528). An outline of the steps:
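HepaRG, 48 h exposure, 8-pt half-log series from 100 uM in 0.5% DMSO, duplicates. Readout: SDHB mRNA by Fluidigm qRT-PCR vs housekeeping genes; bidirectional fit relative to DMSO.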

Read-out in test [2]: Signal transducer and activator of transcription 3 (Homo sapiens) (UniProt P40763)
The test can be described thus: LTEA_HepaRG_STAT3: Life Technologies and Expression Analysis (LTEA) Assay for Signal transducer and activator of transcription (STAT3) using HepaRG (AID 2283529). An outline of the steps:
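Read-out is STAT3 mRNA level by qRT-PCR, normalized to three housekeeping genes, in human HepaRG liver cells treated for 48 h. Concentrations ran from 100 uM downward in half-log steps; curves were fitted for gain or loss relative to 0.5% DMSO.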

Read-out in test [3]: solute carrier (SLCO1B1), SLCO1B1 (gene 10599)
Description: LTEA_HepaRG_SLCO1B1: Life Technologies and Expression Analysis (LTEA) Assay for solute carrier (SLCO1B1) using HepaRG (AID 2283530). An outline of the steps:
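Differentiated human HepaRG cells, plated 48 h, switched to serum-free induction medium and exposed in duplicate for 48 h to 8 half-log concentrations (top 100 uM) in 0.5% DMSO. SLCO1B1 mRNA by TaqMan qRT-PCR, normalized to ACTB/GAPDH/POLR2A.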

Read-out in test [4]: sulfotransferase 2A1 (SULT2A1), SULT2A1 (gene 6822)
Description: LTEA_HepaRG_SULT2A1: Life Technologies and Expression Analysis (LTEA) Assay for sulfotransferase 2A1 (SULT2A1) using HepaRG (AID 2283531). An outline of the steps:
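Differentiated human HepaRG cells in serum-free induction medium were exposed for 48 h to eight half-log concentrations (top 100 uM, 0.5% DMSO). SULT2A1 mRNA was measured by qRT-PCR, normalized to ACTB, GAPDH and POLR2A, and fitted bidirectionally against DMSO.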

Read-out in test [5]: Transforming Growth Factor (TGFA), TGFA (gene 7039)
Description: LTEA_HepaRG_TGFA: Life Technologies and Expression Analysis (LTEA) Assay for Transforming Growth Factor (TGFA) using HepaRG (AID 2283532). An outline of the steps:
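HepaRG (human liver line), 48 h exposure, 8 conc. half-log down from 100 uM, 0.5% DMSO vehicle, duplicates; serum-free induction medium. TGFA mRNA by TaqMan qRT-PCR, ACTB/GAPDH/POLR2A normalization; gain/loss fit vs DMSO.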

Read-out in test [6]: Transforming Growth Factor (TGFB1), TGFB1 (gene 7040)
Description: LTEA_HepaRG_TGFB1: Life Technologies and Expression Analysis (LTEA) Assay for Transforming Growth Factor (TGFB1) Transporter using HepaRG (AID 2283533). An outline of the steps: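 Differentiated human HepaRG cells in serum-free induction medium were exposed in duplicate for 48 h to eight concentrations (top 100 uM, half-log steps, 0.5% DMSO). TGFB1 mRNA was quantified by qRT-PCR, normalized to ACTB, GAPDH, POLR2A, and fitted bidirectionally against DMSO.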

Read-out in another test: TIMP1, TIMP1 (gene 7076)
Description: LTEA_HepaRG_TIMP1: Life Technologies and Expression Analysis (LTEA) Assay for TIMP1 using HepaRG (AID 2283534).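 As to outcome: TaqMan qRT-PCR signal normalized to ACTB GAPDH and POLR2A housekeeping genes.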 An outline of the steps:
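Differentiated human HepaRG cells in serum-free induction medium were exposed 48 h to chemicals (8 half-log concentrations, top 100 uM, 0.5% DMSO). TIMP1 mRNA was quantified by TaqMan qRT-PCR, normalized to ACTB/GAPDH/POLR2A; bidirectional fit versus DMSO.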

Read-out in test [7]: Tumor necrosis factor receptor 1 (TNFRSF1A), TNFRSF1A (gene 7132)
Description: LTEA_HepaRG_TNFRSF1A: Life Technologies and Expression Analysis (LTEA) Assay for Tumor necrosis factor receptor 1 (TNFRSF1A) using HepaRG (AID 2283535). An outline of the steps: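 Differentiated human HepaRG cells were exposed in duplicate for 48 h in serum-free induction medium to eight concentrations (top 100 uM, half-log steps, 0.5% DMSO). TNFRSF1A mRNA was quantified by qRT-PCR, normalized to ACTB, GAPDH and POLR2A, then fitted bidirectionally against DMSO.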

Read-out in test [8]: Thyroid Hormone Responsive (THRSP), THRSP (gene 7069)
The test can be described thus: LTEA_HepaRG_THRSP: Life Technologies and Expression Analysis (LTEA) Assay for Thyroid Hormone Responsive (THRSP) using HepaRG (AID 2283536). An outline of the steps:
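mRNA induction or loss relative to 0.5% DMSO vehicle was fitted bidirectionally across an eight-point curve whose highest exposure was 100 uM. Human HepaRG liver cells received chemicals in duplicate over 48 h before RNA extraction.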

Read-out in test [9]: Cellular tumor antigen p53 (Homo sapiens) (UniProt P04637)
The test can be described thus: LTEA_HepaRG_TP53: Life Technologies and Expression Analysis (LTEA) Assay for Tumor Protein P53 (TP53) using HepaRG (AID 2283537). An outline of the steps:
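HepaRG, 48 h exposure, top 100 uM, half-log 8-point, 0.5% DMSO vehicle, duplicates. Read: TP53 mRNA by TaqMan qRT-PCR, normalised to ACTB/GAPDH/POLR2A; bidirectional fit vs DMSO.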

Chain of Cellular tumor antigen p53 (Homo sapiens) (P04637 whole entry, looked up): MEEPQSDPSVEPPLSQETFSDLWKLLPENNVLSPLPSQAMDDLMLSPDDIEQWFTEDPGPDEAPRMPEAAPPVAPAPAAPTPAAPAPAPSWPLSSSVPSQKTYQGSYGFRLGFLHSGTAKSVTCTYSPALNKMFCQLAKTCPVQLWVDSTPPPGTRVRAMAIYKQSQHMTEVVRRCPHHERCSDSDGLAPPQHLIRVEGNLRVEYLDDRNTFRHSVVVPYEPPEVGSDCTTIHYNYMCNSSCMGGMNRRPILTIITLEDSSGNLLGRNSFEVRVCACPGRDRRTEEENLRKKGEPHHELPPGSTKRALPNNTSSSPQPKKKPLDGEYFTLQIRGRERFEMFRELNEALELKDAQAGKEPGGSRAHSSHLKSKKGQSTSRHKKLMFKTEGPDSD
Chain of Signal transducer and activator of transcription 3 (Homo sapiens) (P40763 whole entry, looked up): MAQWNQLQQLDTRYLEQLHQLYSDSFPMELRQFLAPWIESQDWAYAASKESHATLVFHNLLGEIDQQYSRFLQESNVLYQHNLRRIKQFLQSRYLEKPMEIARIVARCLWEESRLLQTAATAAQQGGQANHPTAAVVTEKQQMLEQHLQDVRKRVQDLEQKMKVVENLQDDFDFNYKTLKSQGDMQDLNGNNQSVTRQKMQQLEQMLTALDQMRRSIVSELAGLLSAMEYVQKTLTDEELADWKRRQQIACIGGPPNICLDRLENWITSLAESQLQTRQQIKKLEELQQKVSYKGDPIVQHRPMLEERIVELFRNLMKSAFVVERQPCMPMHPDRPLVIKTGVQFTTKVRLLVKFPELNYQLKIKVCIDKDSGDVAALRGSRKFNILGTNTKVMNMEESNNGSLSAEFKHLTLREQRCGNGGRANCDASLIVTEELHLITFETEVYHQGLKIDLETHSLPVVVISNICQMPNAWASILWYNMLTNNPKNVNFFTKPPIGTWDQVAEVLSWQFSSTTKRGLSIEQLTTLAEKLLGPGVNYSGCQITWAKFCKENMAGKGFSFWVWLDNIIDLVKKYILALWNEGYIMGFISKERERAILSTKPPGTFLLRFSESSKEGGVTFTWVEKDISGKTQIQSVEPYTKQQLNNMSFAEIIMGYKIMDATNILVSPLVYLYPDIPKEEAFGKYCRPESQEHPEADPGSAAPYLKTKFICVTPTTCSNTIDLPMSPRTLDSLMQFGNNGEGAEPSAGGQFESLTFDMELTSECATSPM

Take `C=C(C)[C@H]1Cc2c(ccc3c2O[C@@H]2COc4cc(OC)c(OC)cc4[C@@H]2C3=O)O1`: the concentration at half-maximal activity (AC50) in test [1] is 0.358 µM (active); in [3], 12.3 µM (active); in [4] it was 13.2 µM (active); in test [5], 7.78 µM (active); with TIMP1, TIMP1 (gene 7076) it was 11.1 µM (active); in test [7] it was 50 µM (active). Moreover, the AC50 in [8] was 1.36 µM (active). Also, the molecule was classed as inactive in test [2] and in test [6].

`CC(C)N(C(=O)SCC(Cl)=C(Cl)Cl)C(C)C`: the result in test [1], in test [2], in test [3], in [4], in test [5] and in [6] was inactive. The outcome with TIMP1, TIMP1 (gene 7076) was “inactive”; in [7], “inactive”; in test [8] it was “inactive”; in test [9] it was “inactive”.

With `CCc1cccc(CC)c1N(COC)C(=O)CCl`, the result in test [1], in test [2], in [3], in [4], in test [5] and in [6] was inactive. For the same molecule, the outcome is “inactive” with TIMP1, TIMP1 (gene 7076); “inactive” in test [7]; “inactive” in test [8].

Turning to `CC1=NNC(=O)N(/N=C/c2cccnc2)C1`, the molecule was called inactive in test [1], in [2], in test [3], in [4], in [5] and in test [6]. Also, the outcome with TIMP1, TIMP1 (gene 7076) was “inactive”; in test [7], “inactive”; in test [9], “inactive”. For the same molecule, the AC50 in test [8] is 12.9 µM (active).

On to `CCOP(=O)(SC(C)CC)N1CCSC1=O` (configuration not stated), for which the outcome in test [1], in test [2], in test [3], in [4], in [5] and in test [6] was inactive. The outcome with TIMP1, TIMP1 (gene 7076) was “inactive”; in test [7], “inactive”; in test [8], “inactive”.

With `C[N+]1(C)CCCCC1`, the molecule was called inactive in test [1], in test [2], in [3], in test [4], in test [5] and in [6]. Further, the outcome with TIMP1, TIMP1 (gene 7076) was “inactive”; in test [7] it was “inactive”; in test [8], “inactive”; in test [9] it was “inactive”.

As to `O=[N+]([O-])c1cc(C(F)(F)F)c(Cl)c([N+](=O)[O-])c1Nc1ncc(C(F)(F)F)cc1Cl`, the outcome in test [1] was “inactive”; in test [2], “inactive”; in test [5], “inactive”; with TIMP1, TIMP1 (gene 7076), “inactive”; in test [7], “inactive”. Besides, the AC50 in test [3] was 23.4 µM (active); in [4] it was 50 µM (active); in test [6], 79.7 µM (active); in [8], 23.9 µM (active).

In the case of `N#CSCSC#N`, the molecule was called inactive in [1], in [2], in test [3], in test [4], in [5] and in [6]. For the same molecule, the outcome was “inactive” with TIMP1, TIMP1 (gene 7076); “inactive” in test [7]; “inactive” in [9]. Further, the AC50 in [8] was 50 µM (active).

Consider `O=C(O)c1cc(Oc2ccc(C(F)(F)F)cc2Cl)ccc1[N+](=O)[O-]`, for which the outcome in test [1] was “inactive”; in test [2], “inactive”; in test [3], “inactive”; in [5], “inactive”; in test [6], “inactive”; in the test with TIMP1, TIMP1 (gene 7076), “inactive”. For the same molecule, the molecule was classed as inactive in test [7] and in test [8]. Further, in test [4], the AC50 is 50 µM (active).

In the case of `C#CCC1=C(C)C(OC(=O)C2C(C=C(C)C)C2(C)C)CC1=O` (configuration not stated), the values for the half-maximal activity concentration (AC50) in test [1] and in test [8] were 9.87 µM (active) and 88.9 µM (active), respectively. In addition, the outcome in [2] is “inactive”; in test [3] it was “inactive”; in test [4], “inactive”; in test [5], “inactive”; in [6], “inactive”; with TIMP1, TIMP1 (gene 7076) it was “inactive”. Besides, the molecule was called inactive in test [7] and in test [9].

As for `CN(C)NC(=O)CCC(=O)O`, the molecule was classed as inactive in test [1], in [2], in [3], in test [4], in [5] and in test [6]. In addition, the outcome with TIMP1, TIMP1 (gene 7076) is “inactive”; in test [7], “inactive”; in [8], “inactive”; in test [9], “inactive”.

Turning to `CN(C)[C@@H]1C(=O)C(C(N)=O)=C(O)[C@@]2(O)C(=O)C3=C(O)c4c(O)cccc4[C@@](C)(O)[C@H]3[C@H](O)[C@@H]12`, the call in [1], in test [2], in [3], in test [4], in test [5] and in test [6] was inactive. The outcome with TIMP1, TIMP1 (gene 7076) is “inactive”; in [7], “inactive”; in test [8] it was “inactive”.

Consider `CC(C1CC1)C(O)(Cn1cncn1)c1ccc(Cl)cc1` (configuration not stated), for which the outcome in test [1] is “inactive”; in test [3], “inactive”; in test [4], “inactive”; in test [5] it was “inactive”; in test [6], “inactive”; with TIMP1, TIMP1 (gene 7076), “inactive”. Also, the molecule was called inactive in test [7] and in [9]. The AC50 was 0.389 µM (active) in test [2] and 28.1 µM (active) in [8].

On to `CCC(=NOC/C=C/Cl)C1=C(O)CC(C2CCOCC2)CC1=O` (configuration not stated), for which the outcome in test [1], in [2], in test [3], in [4], in test [5] and in test [6] was inactive. For the same molecule, the outcome with TIMP1, TIMP1 (gene 7076) was “inactive”; in test [7], “inactive”; in test [8], “inactive”; in test [9], “inactive”.

As to `COP(=O)(OC)OC(Br)C(Cl)(Cl)Br` (configuration not stated), the outcome is “inactive” in test [1]; “inactive” in test [2]; “inactive” in [3]; “inactive” in [5]; “inactive” in [6]; “inactive” with TIMP1, TIMP1 (gene 7076). For the same molecule, the molecule was called inactive in test [7] and in [8]. Also, in test [4], the AC50 was 50 µM (active).

For `CC(C)=CC1C(C(=O)OCN2C(=O)C3=C(CCCC3)C2=O)C1(C)C` (configuration not stated), the outcome in test [1], in test [2], in test [3], in test [4], in [5] and in test [6] was inactive. Also, the outcome with TIMP1, TIMP1 (gene 7076) is “inactive”; in test [7], “inactive”; in test [8], “inactive”; in test [9], “inactive”.

In the case of `S=C1NCCN1`, the outcome is “inactive” in test [1]; “inactive” in [2]; “inactive” in test [4]; “inactive” in test [5]; “inactive” in [6]; “inactive” in the test with TIMP1, TIMP1 (gene 7076). In addition, the outcome in [7], in test [8] and in test [9] was inactive. Besides, the AC50 in test [3] is 0.24 µM (active).

As for `CNC(=O)ON=C(C)SC`, the molecule was called inactive in [1], in test [2], in test [3], in test [4], in test [5] and in test [6]. Further, the outcome with TIMP1, TIMP1 (gene 7076) is “inactive”; in test [7], “inactive”; in test [8], “inactive”; in test [9], “inactive”.

In the case of `CSC1=N[C@@](C)(c2ccccc2)C(=O)N1Nc1ccccc1`, the AC50 is 9.92 µM (active) in test [2]; 35.7 µM (active) in test [3]; 34.9 µM (active) in [4]; 29.7 µM (active) in [5]; 71.4 µM (active) in test [8]; 28.4 µM (active) in test [9]. Also, the outcome in test [6] is “inactive”; in the test with TIMP1, TIMP1 (gene 7076), “inactive”; in test [7], “inactive”.

Take `CC(Oc1cccc(Cl)c1)C(=O)O` (configuration not stated): the molecule was called inactive in test [1], in test [2], in test [3], in test [4], in [5] and in test [6]. For the same molecule, the outcome in the test with TIMP1, TIMP1 (gene 7076) was “inactive”; in [7], “inactive”; in [8], “inactive”; in [9], “inactive”.
